# Results: PubChem BioAssay (NCI)
# About 83,000 compounds went through this panel and 20% of them were active in at least one assay; those are over-represented in the sample as a whole.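 Method: cells in 96-well plates; compound added at one concentration; 48 h incubation; percent growth measured; values under 10 scored active.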 Unmarked numbers belong to inactive results. Active and inactive are the calls of the source.
# Tested on: CCRF-CEM leukemia
# Assay: NCI-60 one-dose screen, 48 h (100 = growth as untreated, 0 = no growth, -100 = all killed)
# Settings: 10 µM unless noted
# Protocol: Growth inhibition of the CCRF-CEM human tumor cell line is measured as a screen for anti-cancer activity. Cells are grown in 96 well plates and exposed to the test compound for 48 hours. Compounds are tested at a single concentration, which is 10^-5 M for most compounds. The reported endpoint is percent growth (GI% or GIPRCNT), where numbers from 0 - 100% represent growth inhibition, and numbers from -100% - 0 represent cell death. For example, a value of 40 represents 60% growth inhibition. A value of 0 means no net growth occurred over the course of the experiment. A value of -40 indicates 40% of cells at the beginning of the experiment died by the end of the experiment. A value of -100 means all cells are dead at the end of the experiment.
# NCI-60 Human Tumor Cell Lines Screen was performed using the standard one-dose NCI protocol, which is described in more detail at https://dtp.cancer.gov/discovery_development/nci-60/default.htm.
# Compounds with GIPRCNT values below 10 were considered active. Activity score was based on GIPRCNT using the following formula: […]
# Score is 0 for GIPRCNT values of 100 or above, 50 for GIPRCNT values of 0, and 100 for GIPRCNT values of -100.
row,Structure (SMILES),growth
1,C=CCn1c(SCC(=O)c2ccc(Br)cc2)nnc1-c1c[nH]c2ccccc12,97.9%
2,OC1CCN(CCCOc2c3ccc(Cl)cc3nc3c2oc2ccccc23)CC1,2.24% (active)
3,COc1cccc(-c2nn(-c3ccccc3)cc2-c2ccnc(N3CCN(C(=O)c4ccccc4)CC3)c2)c1,52.9%
4,Fc1ccc(-c2cc3nc(C(Cl)Cl)nc(-c4ccc(Cl)cc4)n3n2)cc1,56.8%
5,COc1cc2nc(-c3ccc(Cl)cc3)cc(OCCCNCC3CCCO3)c2cc1OC (stereo not given),49.1%
6,COc1cc2nc(-c3ccc(C)cc3)cc(OCCCNCC3CCCO3)c2cc1OC (stereo not given),73.4%
7,Cc1cc2nc3c4cc(Cl)ccc4n(CC(=O)NCCN(C)C)c3nc2cc1C,-14.5% (active)
8,COc1ccc(-n2c(SCC(=O)Nc3ccc(-c4nc5ccccc5[nH]4)cc3)nc3ccccc3c2=O)cc1,25.7%
9,O=C(N/N=C/c1ccc(Br)s1)c1[nH]c2ccc(Br)cc2c1-c1ccccc1,9.08% (active)
10,Cc1cc2nc3c4cc(Cl)ccc4n(CC(=S)NCCN(C)C)c3nc2cc1C,-49.3% (active)
11,CC(=O)Nc1cc(F)cc(-c2ccc3[nH]cc(-c4ccccc4)c3n2)c1,16.9%
12,O=C1Nc2cc(Cl)ccc2/C1=C\c1ccc(OCc2ccc([N+](=O)[O-])cc2)cc1,5.4% (active)
13,C#C[C@]1(O)CC[C@H]2[C@@H]3CC=C4c5sc(-c6ccc(F)cn6)nc5CC[C@]4(C)[C@H]3CC[C@@]21C,8.87% (active)
14,O=C1Nc2ccc(Cl)cc2/C1=C/c1ccc(OCC(=O)c2ccc(Br)cc2)cc1,102%
15,[Cl][Ru].c1ccc(-c2cc(-c3ccccn3)nc(-c3ccccn3)c2)cc1.c1ccc(-c2ccnc3c2ccc2c(-c4ccccc4)ccnc23)cc1,0.187% (active)
16,Clc1ccc(-c2cn3cc(Cc4ccc(Cl)c(Cl)c4)sc3n2)cc1,79.7%
17,C[C@@H](Nc1c(C#N)cnc2ccc(-c3cnc(N)nc3)cc12)c1ccccc1,14%
18,Cc1cc(=O)oc2cc(OCCCOc3ccc(/C=C/C(=O)Nc4ccc(Cl)cc4)cc3)ccc12,68.2%
19,COc1cc(/C=C/C(=O)c2cc(OC)c(OC)c(OC)c2)ccc1OCc1ccc(F)cc1,5.5% (active)
20,COc1ccc(N/N=C/c2c(-c3ccc(S(C)(=O)=O)cc3)nc3ccccn23)cc1,32%

row,Structure (SMILES),growth
1,CCOC(=O)c1c(Nc2ccccc2)nn2c(N)c(C#N)c(-c3ccc(F)cc3)nc12,68%
2,COc1ccc(C(=O)/C=C/c2ccc(OCc3ccc(C)cc3)c(OC)c2)cc1OC,32.2%
3,CC(C)(O)c1cncc(-c2ccc3ncnc(N4CCc5cc(F)c(Cl)cc54)c3c2)c1,22.2%
4,COc1ccc(CNS(=O)(=O)/N=C2\NC(=O)NC2=C(Cl)Cl)cc1,15.8%
5,C/C(=N\NC(N)=O)c1c(O)sc(=O)[nH]c1=O,100%
6,C=CCSc1ccc2c(c1)C(N1CCNCC1)=Nc1ccccc1O2,66.6% [8.25 µM]
7,NS(=O)(=O)c1ccc(Nc2nc(Nc3ccccc3)nc(-n3nc(-c4ccccc4)cc3-c3ccccc3)n2)cc1,10.7%
8,COc1ccc(NC(=O)c2sc3nc(-c4cnccn4)cc(-c4cccs4)c3c2N)cc1,94.6%
9,COc1cc(/C=C/C(=O)c2ccc(F)cc2)ccc1Oc1nc(NCCO)nc(N2CCOCC2)n1,4.33% (active)
10,Cn1cc(-c2cc(N)n3nc(-c4cn(C)c5ccc(Br)cc45)cc3n2)c2cc(Br)ccc21,22.8%
11,OC1CCN(CCCOc2c3ccc(Cl)cc3nc3c2oc2ccc(Cl)cc23)CC1,-28.8% (active)
12,N/C(=N\c1nc2c(Br)cccc2s1)C(Br)Br,-1.73% (active)
13,NS(=O)(=O)c1cccc(Nc2nc(SCC(=O)c3ccc([N+](=O)[O-])cc3)nc3ccccc23)c1,12%
14,COC(=O)C(C)NS(=O)(=O)/N=C1\NC(=O)NC1=C(Cl)Cl (stereo not given),95.9%
15,Clc1ccc(Cc2nnc3sc(-c4cccnc4)nn23)cc1,98.9%
16,CCOC(=O)c1c(Nc2ccccc2)nn2c(N)c(C#N)c(-c3ccc(OC)cc3)nc12,89.3%
17,CN1CCc2c(sc3ncnc(N/N=C/c4ccc(Cl)c(Cl)c4)c23)C1,8.1% (active)
18,COc1ccc(C(=O)c2cc(C(=O)/C=C/c3c(Cl)cccc3Cl)c3cc(C)ccn23)cc1,99.8%
19,COc1ccc(/C=N/Nc2ccnc3cc(Cl)ccc23)cc1Cl,-19.8% (active)
20,N#Cc1c(-c2ccc(F)cc2)nc2c(C#N)c(Nc3ccccc3)nn2c1N,96.1%
